The source of these data is PubChem BioAssay (Tox21).

Test [1] is described as follows: A CellTox Green Cytotoxicity Assay to monitor cytotoxicity in HepG2 cells - 24 hour (AID 1224878). Note: nearly all actives have a fitted effect of over 45% in size. Put shortly:
(§1)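 Using 1536-well format, dye-containing HepG2 suspension was seeded, allowed 5 h at 37 C/5% CO2, dosed by pintool with compounds, positive and negative controls, and imaged for fluorescence across 40 h.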

Test [2] can be described thus: qHTS RealTime-Glo MT Cell Viability Assay in HEK293 cells - 0 hour (AID 1224880). Note: top concentration of the series differs between compounds; nearly all actives have a fitted effect of over 45% in size. The gist of the method:
(§2)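 Viable HEK293 cells reduce a cell-permeant prosubstrate; the product diffuses out and is consumed by NanoLuc in the medium to give light. Compounds went in after a 5 h incubation and plates were read over the treatment course.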
(qHTS replaces the single test concentration by a dilution series.)

Test [3] in a line: A CellTox Green Cytotoxicity Assay to monitor cytotoxicity in HEK293 cells - 32 hour (AID 1224881). Note: nearly all actives have a fitted effect of over 40% in size. The gist of the method: (§3)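 Fluorescence intensity, read at 0, 8, 16, 24, 32 and 40 h of compound treatment, reflected dye binding to DNA of dead HEK293 cells; compounds (23 nL, DMSO) were added 5 h after plating cells with reagent.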
Test [4] in a line: A CellTox Green Cytotoxicity Assay to monitor cytotoxicity in HepG2 cells - 0 hour (AID 1224882). Note: nearly all actives have a fitted effect of over 35% in size. Put shortly: as §1
Test [5] is described as follows: A CellTox Green Cytotoxicity Assay to monitor cytotoxicity in HepG2 cells - 32 hour (AID 1224883). Note: nearly all actives have a fitted effect of over 50% in size. Put shortly:
as §1

The nature of test [6]: A CellTox Green Cytotoxicity Assay to monitor cytotoxicity in HEK293 cells - 8 hour (AID 1224884). Note: nearly all actives have a fitted effect of over 35% in size. Put shortly:
as §3

A short description of test [7]: qHTS RealTime-Glo MT Cell Viability Assay in HepG2 cells - 16 hour (AID 1224885). Note: nearly all actives have a fitted effect of over 50% in size. The gist of the method:
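qHTS, HepG2, 600 cells/well, RealTime-Glo (NanoLuc + prosubstrate) added with cells; 5 h preincubation; DMSO compound addition; 37 C; luminescence at 0/8/16/24/32/40 h.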

Test [8] can be described thus: qHTS RealTime-Glo MT Cell Viability Assay in HEK293 cells - 24 hour (AID 1224886). Note: top concentration of the series differs between compounds; nearly all actives have a fitted effect of over 50% in size. Put shortly:
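Assay medium contained NanoLuc luciferase plus cell-permeant prosubstrate, added with HEK293 cells at 600 cells/well. After 5 h at 37 C/5% CO2 compounds were added; plates stayed at 37 C for 40 h with serial luminescence reads.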

A short description of test [9]: A CellTox Green Cytotoxicity Assay to monitor cytotoxicity in HepG2 cells - 40 hour (AID 1224879). Note: nearly all actives have a fitted effect of over 40% in size. Note: potency is the fitted concentration of half-maximal effect. Put shortly:
as §1

Test [10] in a line: qHTS RealTime-Glo MT Cell Viability Assay in HEK293 cells - 8 hour (AID 1224887). Note: top concentration of the series differs between compounds; nearly all actives have a fitted effect of over 50% in size. Put shortly:
as §2

A number with no mark means an inactive call. Records with an inconclusive call do not appear. The source made the active and inactive calls. Calls come from the whole dose curve; as a rule, active = well fitted curve in the direction sought with a large enough effect in the repeat runs; inconclusive = weak or mixed curves; inactive = no such curve, though single readings can be large; an effect the other way counts as inactive or inconclusive.
% is set by controls: 0 for no effect and ±100 for the full control effect.

As to `Clc1ccc2c(c1)Nc1ccccc1S2`, the Potency result in test [1], in [2], in test [3], in test [4], in test [5] and in test [6] was “inactive” throughout. Besides, the compound was classed as inactive in test [7] and in test [8].

In the case of `CCCC(C)C(O)CC` (configuration not stated), the Potency result in test [1], in test [9], in test [2], in test [3], in test [4] and in test [5] was “inactive” in each case. In addition, the outcome in [7], in test [8] and in [10] was inactive.

Take `CCCCCCCCCCCC(C)=O`: the Potency entry in [1], in test [2], in test [3], in [4], in [5] and in test [6] was “inactive” in each case. For the same compound, the compound was classed as inactive in test [7], in test [8] and in [10].

Consider `COc1cc(C(=O)NC2CCCNC2)cc(OC)c1OC` (configuration not stated), for which the Potency entry in [1], in [9], in test [2], in [3], in test [4] and in test [5] was “inactive” throughout. Moreover, the Potency entry in test [6] is “inactive”. Further, the result in test [8] and in test [10] was inactive.

As to `CC(C)OC(=O)C(C(=O)OC(C)C)=C1SC=CS1`, the Potency result in test [1], in test [2], in test [3], in test [4], in [5] and in test [6] was “inactive” each time. Besides, the compound was classed as inactive in test [7].

In the case of `O=C(OOC(=O)c1ccccc1)c1ccccc1`, the Potency entry in test [1], in test [9], in test [3], in test [4], in [5] and in test [6] was “inactive” each time. Besides, the compound was classed as inactive in test [7].

As for `CCCCc1ccc(Cl)cc1`, the Potency entry in [1], in [9], in test [2], in test [3], in [4] and in [5] was “inactive” throughout. For the same compound, the Potency entry in [6] was “inactive”. Further, the call in test [7] and in test [10] was inactive.

Take `N=C(N)N`: the Potency entry in test [1], in test [9], in test [2], in test [3], in [4] and in test [5] was “inactive” in each case. Moreover, the compound was classed as inactive in [7], in [8] and in test [10].

With `O=C1CC2(CCCC2)CC(=O)N1CCNCC1COc2ccccc2O1` (configuration not stated), the Potency result in test [1], in [9], in test [3], in test [4], in test [5] and in [6] was “inactive” in each case. The compound was called inactive in test [7], in [8] and in [10].

Regarding `CCCCCC(CC)OC(=O)CCCOc1ccc(Cl)cc1Cl` (configuration not stated), the Potency entry in test [1], in [9], in test [2], in test [3], in test [4] and in [5] was “inactive” each time. Moreover, the Potency result in [6] is “inactive”. The outcome in test [8] and in test [10] was inactive.

In the case of `Cc1ccccc1OCC(=O)O`, the Potency result in test [1], in [2], in test [3], in test [4], in test [5] and in test [6] was “inactive” in each case. The compound was classed as inactive in [7], in test [8] and in test [10].

As for `Cc1ccc(O)c(C(=O)c2ccccc2)c1`, the Potency entry in test [1], in test [9], in [2], in test [3], in test [4] and in [5] was “inactive” in each case. Besides, the Potency result in test [6] was “inactive”. Also, the compound was classed as inactive in test [7] and in [10].

As to `CC(CC(=O)Cl)CC(C)(C)C` (configuration not stated), the Potency entry in [1], in test [9], in test [2], in [3], in test [4] and in test [5] was “inactive” in each case. Moreover, the call in test [7], in test [8] and in [10] was inactive.

In the case of `CCCCOCCCC`, the Potency entry in test [1], in [9], in test [2], in test [4], in test [5] and in test [6] was “inactive” in each case. The outcome in test [7], in test [8] and in test [10] was inactive.

Regarding `Clc1cc(Cl)c(Cl)c(Cl)c1Cl`, the Potency result in test [1], in [9], in test [2], in test [3], in [4] and in test [6] was “inactive” each time. The result in [7], in test [8] and in [10] was inactive.

In the case of `O=C(O)P(=O)(O)O`, the Potency result in test [1], in [2], in [3], in test [4], in test [5] and in test [6] was “inactive” in each case. Besides, the compound was called inactive in test [7], in test [8] and in test [10].

With `CC1(C)S[C@@H]2[C@H](NC(=O)Cc3ccccc3)C(=O)N2[C@H]1C(=O)O` (tested in a mixture with another compound), the Potency entry in test [1], in test [9], in test [3], in [4], in test [5] and in [6] was “inactive” each time. The compound was called inactive in test [7], in test [8] and in test [10].

As to `COCc1nnc(-c2ccc[n+]([O-])c2)n1-c1c(Cl)c(Cl)cc2[nH]c(=O)c(=O)[nH]c12`, the Potency result in test [1], in test [9], in [2], in test [3], in test [4] and in test [5] was “inactive” in each case. In addition, the Potency result in [6] was “inactive”. The call in [7] and in test [10] was inactive.

Consider `C[C@]12C=CC(=O)C=C1[C@@H](F)C[C@@H]1[C@@H]2[C@@H](O)C[C@@]2(C)[C@H]1CC[C@]2(O)C(=O)CO`, for which the Potency result in test [1], in test [9], in test [3], in test [4], in test [5] and in [6] was “inactive” in each case. Moreover, the call in [7], in test [8] and in [10] was inactive.

Turning to `CCCCC(CC)COC(=O)CC#N` (configuration not stated), the Potency result in [1], in [2], in test [3], in test [4], in test [5] and in [6] was “inactive” in each case. Besides, the call in test [7], in test [8] and in test [10] was inactive.

As for `CCCCS`, the Potency entry in [1], in [9], in test [2], in [4], in test [5] and in test [6] was “inactive” each time. The compound was called inactive in test [7], in test [8] and in test [10].

Regarding `CC(C)C[P+](C)(CC(C)C)CC(C)C`, the Potency entry in [1], in [9], in [2], in test [4], in test [5] and in test [6] was “inactive” throughout. Also, the result in test [7], in test [8] and in [10] was inactive.

As for `CCCCCCCCCCCCCCBr`, the Potency result in test [1], in test [9], in test [2], in test [3], in test [4] and in test [5] was “inactive” in each case. Moreover, the Potency entry in test [6] was “inactive”. Also, the result in test [7] and in test [10] was inactive.

Take `N#CC1(N)CCCCC1`: the Potency result in [1], in test [9], in test [2], in [3], in test [4] and in [5] was “inactive” throughout. Also, the call in test [7], in test [8] and in [10] was inactive.

For the compound `CC(C)(C)NCC(O)COc1cccc2c1CCC(=O)N2` (configuration not stated), the Potency entry in [1], in test [2], in test [3], in test [4], in test [5] and in [6] was “inactive” each time. For the same compound, the outcome in test [7], in test [8] and in test [10] was inactive.

Turning to `O=C1CCCc2c(O)cccc21`, the Potency result in test [1], in [2], in [3], in [4] and in test [6] was “inactive” each time. The Potency in test [9] was 9.52 µM (active). The result in test [7], in [8] and in test [10] was inactive.

Take `CCNC(=O)C(C)OC(=O)Nc1ccccc1` (configuration not stated): the Potency result in test [1], in test [2], in test [3], in test [4], in [5] and in test [6] was “inactive” throughout. Moreover, the compound was classed as inactive in test [7], in test [8] and in test [10].

With `OCCC(F)(F)C(F)(F)C(F)(F)C(F)(F)C(F)(F)C(F)(F)F`, the Potency result in test [1], in [2], in test [3], in test [4], in test [5] and in test [6] was “inactive” throughout. Also, the compound was called inactive in test [7], in [8] and in test [10].

Regarding `CCOC(=O)COc1ccc2c(C)c(CCN(CC)CC)c(=O)oc2c1Cl`, the Potency entry in test [1], in test [2], in test [3], in test [4], in test [5] and in [6] was “inactive” each time. In addition, the result in test [7] and in test [8] was inactive.

For the compound `Cc1cc2c(cc1CC(=O)c1sccc1S(=O)(=O)Nc1onc(C)c1Cl)OCO2`, the Potency result in [1], in test [9], in test [3], in test [4], in test [5] and in test [6] was “inactive” in each case. Also, the call in test [7] and in test [10] was inactive.

`N=C(N)N1CCc2ccccc2C1`: the cytotoxicity in [1] was -11.7% [at 6.97 µM]. Further, the cytotoxicity increase was -14.4% [at 6.97 µM] in test [9], -11.6% [at 6.97 µM] in test [3], -12.5% [at 6.97 µM] in test [5] and -15.6% [at 6.97 µM] in test [6]. Moreover, the activity change, negative = cytotoxicity was -0.804% [at 6.97 µM] in test [2] and 2.38% [at 6.97 µM] in test [10]. Also, in [7], the activity change, negative = cytotoxic was 0.556% [at 6.97 µM].

On to `CC(O)C(CO)C(C)O` (configuration not stated), for which the Potency entry in test [1], in [9], in test [2], in [3], in [4] and in test [5] was “inactive” in each case. In addition, in test [6], the Potency result is “inactive”. The call in test [7] and in test [10] was inactive.

Take `CC(C)(C)c1ccc(N)cc1`: in [9], the Potency is 61.7 µM (active).

Take `CCCCCCCCOCCC#N`: the Potency in test [9] was 15.5 µM (active).
